Measured values taken from PubChem BioAssay (EPA / NIEHS).
Several values for one entry are separate records, joined by “and”; a condition that tells them apart may be missing. Identical values can stand only once. Where a structure was tested more than once in an assay, its records may differ in their call. Activity calls are given as the source filed them. Rule for the calls: active = hit-call score of the fitted dose curve at least 0.9, where 1 is the maximum; inactive = score below 0.9.

These compounds were tested on Interleukin 17A (IL17A), IL17A (gene 3605) (assay: BSK_BT_xIL17A: BioMAP Diversity Plus: BT Assay for Interleukin 17A (IL17A) Biomarker Activity (AID 2284229)). Settings: primary human B cells with PBMC.
Description: BSK_BT is a cell-based, multiplexed-readout assay that uses B cell and peripheral blood mononuclear cells, a human vascular primary cell co-culture, with measurements taken at 24 hours after chemical dosing in a microplate: 96-well plate.BSK_BT_xIL17A is an assay component measured in the BSK_BT assay. It measures secreted IL-17A related to regulation of gene expression using LumineX xMAP technology.Data from the assay component BSK_BT_xIL17A was analyzed at the endpoint, BSK_BT_xIL17A, in the positive analysis fitting direction relative to DMSO as the negative control and baseline of activity. Using a type of cytokine quantitation reporter, gain or loss-of-signal activity can be used to understand protein changes. To generalize the intended target to other relatable targets, this assay endpoint is annotated to the 'cytokine' intended target family, where the subfamily is 'interleukins'.
The levels of cell surface (or secreted, indicated by the prefix "s") biomarker endpoints were measured by ELISA. Overt cytotoxicity to cells in confluent adherent cultures (all systems other than the BT system) was assessed by measuring total protein levels using sulforhodamine B (SRB) staining in parallel cultures at the time of biomarker measurements, indicated as SRB endpoints. For proliferation assays for adherent cell types, individual cell types are cultured at sub-confluence and relative cell numbers quantified by SRB staining at time points optimized for each system (48 h: 3C and CASM3C systems; 72 h: BT and HDF3CGF systems; 96 h: SAg system). SRB was performed by staining cells with 0.1% SRB after fixation with 10% TCA and reading wells at 560 nm.Viability and proliferation of PBMC (T cells) was quantified by Alamar Blue reduction for the SAg and BT systems. For PBMC viability (referred to as PBMC Cytotoxicity within the assay endpoint names), cells were plated (75,000/well in a 96-well plate) and then chemical samples added for 1 h before addition of activators, SEB and TSST-1 (20 ng/mL final concentration each). Cells were incubated for 90 h. Then, Alamar Blue (20 uL/well) (Invitrogen, Cat DAL1100) was added for 6 h, and the plates were read with a fluorescence microplate reader at 546/580 nm (excitation/emission). For PBMC proliferation, cells were plated and activated as above but incubated for only 16 h prior to addition of Alamar Blue. Plates were read after 6 h.

| SMILES | outcome | AC50 |
| --- | --- | --- |
| O=S(=O)(F)C(F)(F)C(F)(F)C(F)(F)C(F)(F)C(F)(F)C(F)(F)C(F)(F)C(F)(F)F | inactive |  |
| CC(O)C(F)(F)C(F)(F)F (centres undefined) | inactive |  |
| C=CC(=O)OCC(CC)(COC(=O)C=C)COC(=O)C=C |  | 2.18 µM (active) |
| ClC(Cl)=C(c1ccc(Cl)cc1)c1ccccc1Cl |  | 27.3 µM (active) |
| O=C(O)C(F)(F)OC(F)(F)C(F)(F)OC(F)(F)C(=O)O | inactive |  |
| NC(=O)C(F)(F)C(F)(F)F | inactive |  |
| Cc1ccc2c(c1N)C(=O)c1ccccc1C2=O | inactive |  |
| CCCCC(CC)COC(=O)c1c(Br)c(Br)c(Br)c(Br)c1C(=O)OCC(CC)CCCC (centres undefined) | inactive |  |
| COC(=O)C(F)(F)C(F)(F)OC(F)(C(F)(F)F)C(F)(F)OC(F)=C(F)F (centres undefined) | inactive |  |
| COP(=O)(O)OC | inactive |  |
| Nc1ccc([N+](=O)[O-])cc1Cl | inactive |  |
| CC(Cl)CN(C)C (centres undefined) | inactive |  |
| OCC(F)(F)OC(F)(F)C(F)(F)OC(F)(F)C(F)(F)OC(F)(F)CO | inactive |  |
| CCCCOCCOP(=O)(OCCOCCCC)OCCOCCCC | inactive |  |
| c1ccc2c(c1)sc1ccccc12 | inactive |  |
| CC(C)Nc1ccc(Nc2ccccc2)cc1 |  | 3.17 µM (active) |
| N#Cc1cc([N+](=O)[O-])ccc1N | inactive |  |
| N#Cc1c(-c2ccc(Cl)cc2)[nH]c(C(F)(F)F)c1Br |  | 1.14 µM (active) |
| CCOP(=S)(OCC)SCS(=O)(=O)CC | inactive |  |

| SMILES | outcome | AC50 |
| --- | --- | --- |
| CCCCC(CC)COP(=O)(Oc1ccccc1)Oc1ccccc1 (centres undefined) |  | 20 µM (active) |
| FC(F)(F)C(F)(C(F)(F)F)C(F)(F)C(F)(F)CC1CO1 (centres undefined) | inactive |  |
| OCC(F)(F)OC(F)(F)C(F)(F)OC(F)(F)C(F)(F)OC(F)(F)F | inactive | 49.2 µM (active) |
| O=c1ssc(Cl)c1Cl |  | 4.51 µM (active) |
| CCOP(=S)(NC(C)C)Oc1ccccc1C(=O)OC(C)C (centres undefined) | inactive |  |
| O=C(O)C(F)(F)OC(F)(F)C(F)(F)OC(F)(F)F | inactive |  |
| Cc1c([N+](=O)[O-])cc2c(c1[N+](=O)[O-])C(C)(C)CC2(C)C | inactive |  |
| CC(C)(C)c1ccccc1OP(=O)(Oc1ccccc1)Oc1ccccc1 |  | 24 µM (active) |
| CCOP(=S)(OCC)SCSc1ccc(Cl)cc1 | inactive |  |
| CCOP(=S)(S)OCC | inactive |  |
| C=CC(=O)OCC(F)(F)C(F)F |  | 30 µM (active) and 31.8 µM (active) |
| O=C(O)C(F)(F)C(F)(F)C(=O)O | inactive |  |
| OCC(F)(F)OC(F)(F)C(F)(F)OC(F)(F)CO | inactive |  |
| COP(N)(=S)OC | inactive |  |
| CCOP(=S)(OCC)SCn1nnc2ccccc2c1=O | inactive |  |
| O=S1(=O)OCC2C(CO1)C1(Cl)C(Cl)=C(Cl)C2(Cl)C1(Cl)Cl (centres undefined) |  | 16.1 µM (active) |
| O=C(O)C(F)(OC(F)(F)C(F)(F)C(F)(F)F)C(F)(F)F (centres undefined) | inactive |  |
| O=C(O)C=CC(F)(C(F)(F)F)C(F)(F)F | inactive |  |
| O=P(OCC(Br)CBr)(OCC(Br)CBr)OCC(Br)CBr (centres undefined) |  | 17.4 µM (active) |
